Drawing on PubChem BioAssay (EPA / NIEHS), this text covers outcome and AC50 for three compounds.

Molecules are shown by their SMILES. Calls of active or inactive are those of the source. How the source made its calls: active means hit-call score of the fitted dose curve at least 0.9, where 1 is the maximum; inactive means score below 0.9.

Read-out in assay [1]: C-C motif chemokine 2 (Homo sapiens) (UniProt P13500)
Nature of the assay: BSK_KF3CT_MCP1: BioMAP Diversity Plus: KF3CT Assay for Monocyte Chemoattractant Protein 1 (MCP1/CCL2) Biomarker Activity (AID 2283073). As to conditions: primary human keratinocytes with fibroblasts; actives raise or lower the signal. In a few lines:
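Human keratinocyte plus foreskin fibroblast primary co-culture exposed to chemical for 24 h. MCP-1 levels measured by ELISA. Bidirectional curve fitting relative to DMSO negative control as baseline.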

Read-out in assay [2]: Matrix Metallopeptidase 9 (MMP9), MMP9 (gene 4318)
In words: BSK_KF3CT_MMP9: BioMAP Diversity Plus: KF3CT Assay for Matrix Metallopeptidase 9 (MMP9) Biomarker Activity (AID 2283074).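 Further: MMP9 protein level quantified by ELISA in the co-culture.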 As to conditions: primary human keratinocytes with fibroblasts; actives raise or lower the signal. Put shortly:
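MMP-9 quantified by ELISA after 24 h chemical treatment of primary human skin keratinocyte/fibroblast co-cultures; gain or loss fitted against DMSO, with parallel SRB staining (0.1% SRB, 560 nm) for overt cytotoxicity.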

Read-out in assay [3]: urokinase plasminogen activator (uPA), PLAU (gene 5328)
Nature of the assay: BSK_KF3CT_uPA: BioMAP Diversity Plus: KF3CT Assay for urokinase plasminogen activator (uPA) Biomarker Activity (AID 2283075). Conditions: primary human keratinocytes with fibroblasts; actives raise or lower the signal. In a few lines: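 ELISA read-out of uPA 24 h after dosing human skin keratinocytes co-cultured with foreskin fibroblasts. Signal change fitted both ways relative to DMSO; sulforhodamine B on parallel cultures marks overt cytotoxicity.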

Read-out in assay [4]: CD40, CD40 (gene 958)
In words: BSK_LPS_CD40: BioMAP Diversity Plus: LPS Assay for CD40 Biomarker Activity (AID 2283076). Conditions: primary human HUVEC with PBMC; actives raise or lower the signal. Put shortly:
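Primary human umbilical vein endothelial cells co-cultured with peripheral blood mononuclear cells, LPS-stimulated, were dosed with chemical and read 24 h later. CD40 levels were measured by ELISA and fitted bidirectionally against DMSO as negative control and baseline.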

Read-out in assay [5]: E-selectin (Homo sapiens) (UniProt P16581)
In words: BSK_LPS_Eselectin: BioMAP Diversity Plus: LPS Assay for Eselectin Biomarker Activity (AID 2283077). Conditions: primary human HUVEC with PBMC; actives raise or lower the signal. In a few lines: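 Human umbilical vein endothelial cells co-cultured with peripheral blood mononuclear cells under LPS stimulation; E-selectin measured by ELISA 24 h after chemical dosing. Activity fitted bidirectionally against DMSO as negative control and baseline.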

Read-out in assay [6]: Interleukin-8 (IL8), CXCL8 (gene 3576)
Nature of the assay: BSK_LPS_IL8: BioMAP Diversity Plus: LPS Assay for Interleukin-8 (IL8) Biomarker Activity (AID 2283078). As to conditions: primary human HUVEC with PBMC; actives raise or lower the signal. In a few lines: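 Human umbilical vein endothelial cells co-cultured with PBMC were stimulated with LPS; IL-8 levels were measured by ELISA 24 h after chemical dosing. Activity was fitted bidirectionally against DMSO as negative control and baseline.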

Assay [7] is described as follows: BSK_LPS_SRB: Viability Assessment in the BioMAP Diversity Plus: LPS Assay (AID 2283079).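 Further: total protein by sulforhodamine B absorbance as a cytotoxicity measure; measured one day after compound addition; fitted in both directions against DMSO so loss or gain of signal counts.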 As to conditions: primary human HUVEC with PBMC. Put shortly: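 Human umbilical vein endothelial cells co-cultured with PBMC (LPS system) were dosed for 24 h. Total protein was stained with 0.1% sulforhodamine B after 10% TCA fixation, read at 560 nm, and fitted bidirectionally against DMSO baseline.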

Read-out in assay [8]: Interleukin-1 alpha (IL1a), IL1A (gene 3552)
Nature of the assay: BSK_LPS_IL1a: BioMAP Diversity Plus: LPS Assay for Interleukin-1 alpha (IL1a) Biomarker Activity (AID 2283080). As to conditions: primary human HUVEC with PBMC; actives raise or lower the signal. Put shortly: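 Human umbilical vein endothelial cells co-cultured with peripheral blood mononuclear cells were LPS-stimulated and exposed to test chemicals for 24 h. IL-1 alpha was quantified by ELISA, with bidirectional curve fitting against DMSO as the negative control and baseline.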

Read-out in assay [9]: Monocyte Chemoattractant Protein-1 (MCP1), CCL2 (gene 6347)
Nature of the assay: BSK_LPS_MCP1: BioMAP Diversity Plus: LPS Assay for Monocyte Chemoattractant Protein-1 (MCP1) Biomarker Activity (AID 2283081).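 Further: co-culture stimulated with LPS; secreted MCP-1 protein quantified by ELISA in culture supernatant.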 Conditions: primary human HUVEC with PBMC; actives raise or lower the signal. In a few lines: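 HUVEC plus PBMC co-culture (human primary cells, LPS system) exposed to test chemical for 24 h; MCP-1 measured by ELISA. Bidirectional curve fitting against DMSO baseline; parallel SRB total-protein staining flags overt cytotoxicity.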

The nature of assay [10]: BSK_LPS_PGE2: BioMAP Diversity Plus: LPS Assay for Prostaglandin E2 (PGE2) Biomarker Activity (AID 2283082).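 On AC50: secreted prostaglandin E2 measured by ELISA in LPS-stimulated co-culture.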 Conditions: primary human HUVEC with PBMC; actives raise or lower the signal. Put shortly:
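ELISA read-out of PGE2 from human umbilical vein endothelial cells co-cultured with peripheral blood mononuclear cells under LPS, 24 h post-dose. Gain or loss of signal scored relative to DMSO baseline.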

Read-out in assay [11]: Macrophage colony-stimulating factor (MCSF), CSF1 (gene 1435)
Nature of the assay: BSK_LPS_MCSF: BioMAP Diversity Plus: LPS Assay for Macrophage colony-stimulating factor (MCSF) Biomarker Activity (AID 2283083). As to conditions: primary human HUVEC with PBMC; actives raise or lower the signal. In a few lines:
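Human umbilical vein endothelial cells co-cultured with peripheral blood mononuclear cells were exposed to compound for 24 h. M-CSF levels were measured by ELISA, and bidirectional curve fitting used DMSO as the negative control and baseline.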

Read-out in assay [12]: Tissue Factor, F3 (gene 2152)
In words: BSK_LPS_TissueFactor: BioMAP Diversity Plus: LPS Assay for Tissue Factor Biomarker Activity (AID 2283084). Conditions: primary human HUVEC with PBMC; actives raise or lower the signal. Put shortly:
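Human umbilical vein endothelial cells co-cultured with peripheral blood mononuclear cells were dosed and stimulated with LPS. Cell-surface CD142 was quantified by ELISA at 24 h. Activity was fitted bidirectionally against DMSO baseline.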

Read-out in assay [13]: Vascular cell adhesion molecule 1 (VCAM1), VCAM1 (gene 7412)
In words: BSK_LPS_VCAM1: BioMAP Diversity Plus: LPS Assay for Vascular cell adhesion molecule 1 (VCAM1) Biomarker Activity (AID 2283086). Conditions: primary human HUVEC with PBMC; actives raise or lower the signal. In a few lines: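 ELISA read-out of VCAM-1 at 24 h post-dosing in an LPS-driven HUVEC/PBMC primary human co-culture; gain or loss of signal fitted bidirectionally against DMSO baseline. Cytotoxicity tracked in parallel cultures by SRB total-protein staining.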

Read-out in the next assay: CD38, CD38 (gene 952)
In words: BSK_SAg_CD38: BioMAP Diversity Plus: SAg Assay for CD38 Biomarker Activity (AID 2283087). Conditions: primary human HUVEC with PBMC; actives raise or lower the signal. In a few lines: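 Measures CD38 on a human endothelial/PBMC co-culture driven by SEB and TSST-1, 24 h after compound exposure, using ELISA with fluorescence detection; DMSO defines baseline for bidirectional curve fitting.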

Read-out in assay [14]: CD40, CD40 (gene 958)
In words: BSK_SAg_CD40: BioMAP Diversity Plus: SAg Assay for CD40 Biomarker Activity (AID 2283088). Conditions: primary human HUVEC with PBMC; actives raise or lower the signal. In a few lines: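 Human umbilical vein endothelial cells co-cultured with PBMC; CD40 levels measured by ELISA with fluorescence read-out 24 h after chemical dosing. Gain or loss of signal fitted bidirectionally against DMSO baseline.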

Read-out in a further assay: CD69, CD69 (gene 969)
Nature of the assay: BSK_SAg_CD69: BioMAP Diversity Plus: SAg Assay for CD69 Biomarker Activity (AID 2283089).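 Further: cell surface CD69 protein quantified by ELISA with fluorescence detection.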 As to conditions: primary human HUVEC with PBMC; actives raise or lower the signal. In a few lines:
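Primary human vascular co-culture (umbilical vein endothelium with peripheral blood mononuclear cells) exposed to test chemical for 24 h. CD69 levels quantified by fluorescence ELISA; DMSO served as negative control for bidirectional fitting.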

Read-out in assay [15]: Monocyte Chemoattractant Protein-1 (MCP1), CCL2 (gene 6347)
Nature of the assay: BSK_SAg_MCP1: BioMAP Diversity Plus: SAg Assay for Monocyte Chemoattractant Protein-1 (MCP1) Biomarker Activity (AID 2283090). As to conditions: primary human HUVEC with PBMC; actives raise or lower the signal. In a few lines: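 Values derive from bidirectional fitting of ELISA-measured MCP1 against DMSO controls. Readings were taken 24 h after dosing human vascular endothelial cells co-cultured with peripheral blood mononuclear cells under superantigen stimulation.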

Read-out in assay [16]: E-selectin (Homo sapiens) (UniProt P16581)
Nature of the assay: BSK_SAg_Eselectin: BioMAP Diversity Plus: SAg Assay for Eselectin Biomarker Activity (AID 2283091). As to conditions: primary human HUVEC with PBMC; actives raise or lower the signal. In a few lines: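 HUVEC co-cultured with PBMC, compound dosed then read at 24 h; E-selectin measured by ELISA. Activity fitted bidirectionally against DMSO as negative control and baseline.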

Read-out in assay [17]: Monokine induced gamma interferon (MIG), CXCL9 (gene 4283)
In words: BSK_SAg_MIG: BioMAP Diversity Plus: SAg Assay for Monokine induced gamma interferon (MIG) Biomarker Activity (AID 2283092). As to conditions: primary human HUVEC with PBMC; actives raise or lower the signal. Put shortly:
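Endothelial cells and PBMC were co-cultured, exposed to test chemicals, and sampled 24 h later. MIG was measured by ELISA, and responses were fitted in both directions relative to DMSO.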

Sequence of E-selectin (Homo sapiens) (P16581 whole entry, looked up): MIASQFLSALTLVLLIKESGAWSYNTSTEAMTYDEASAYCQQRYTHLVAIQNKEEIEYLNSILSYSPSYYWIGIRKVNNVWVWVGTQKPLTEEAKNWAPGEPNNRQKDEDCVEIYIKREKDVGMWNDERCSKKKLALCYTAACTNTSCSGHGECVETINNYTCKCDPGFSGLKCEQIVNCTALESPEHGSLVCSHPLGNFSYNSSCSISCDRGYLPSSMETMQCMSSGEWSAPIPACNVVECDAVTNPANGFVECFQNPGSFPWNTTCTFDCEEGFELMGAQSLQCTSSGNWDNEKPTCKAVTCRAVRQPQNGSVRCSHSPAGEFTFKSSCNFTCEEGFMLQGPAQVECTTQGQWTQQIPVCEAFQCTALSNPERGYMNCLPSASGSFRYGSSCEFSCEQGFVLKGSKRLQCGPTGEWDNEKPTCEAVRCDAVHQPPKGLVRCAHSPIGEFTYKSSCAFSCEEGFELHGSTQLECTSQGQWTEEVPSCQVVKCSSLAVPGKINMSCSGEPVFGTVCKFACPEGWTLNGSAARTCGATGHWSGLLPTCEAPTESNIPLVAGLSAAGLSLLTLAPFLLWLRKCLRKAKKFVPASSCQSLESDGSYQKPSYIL

As to `CC(=O)NC1(c2cccc(F)c2)CCN(CC[C@@]2(c3ccc(Cl)c(Cl)c3)CN(c3ccccc3)C(=O)CO2)CC1`, the outcome in assay [1] is “inactive”; with CD40, CD40 (gene 958) [4], “inactive”; in [5] it was “inactive”; in assay [10], “inactive”; in [11] it was “inactive”; in assay [12] it was “inactive”. The outcome in [16] and in [17] was inactive. Further, the AC50 in assay [2] was 25.8 µM (active); in [3] it was 27 µM (active); in assay [6], 4.23 µM (active); in [7], 12.8 µM (active); in assay [8] it was 24.9 µM (active); in [9] it was 16.6 µM (active). The AC50 in assay [13] is 16.6 µM (active); in the assay with CD38, CD38 (gene 952) it was 26.7 µM (active); with CD40, CD40 (gene 958) [14] it was 30.5 µM (active); in the assay with CD69, CD69 (gene 969), 25.2 µM (active); in assay [15] it was 27.5 µM (active).

Turning to `CCCCCCCCCCCCN1CCCC1=O`, the AC50 in assay [1] is 34.3 µM (active); in assay [2] it was 35 µM (active); in assay [3], 36.7 µM (active); in the assay with CD40, CD40 (gene 958) [4] it was 32.2 µM (active); in assay [5], 33.8 µM (active); in [6] it was 31.3 µM (active). The AC50 in [7] was 27.4 µM (active); in assay [8], 33 µM (active); in [9], 32.9 µM (active); in assay [11], 32.6 µM (active); in assay [13], 34.1 µM (active); in the assay with CD38, CD38 (gene 952), 31.3 µM (active). The AC50 was 30.9 µM (active) with CD40, CD40 (gene 958) [14]; 29.9 µM (active) with CD69, CD69 (gene 969); 29.6 µM (active) in [15]; 30.3 µM (active) in assay [16]; 36.8 µM (active) in [17]. Further, the result in [10] and in assay [12] was inactive.

Regarding `CC(C)(C)c1ccc(O)c(C(C)(C)C)c1`, the half-maximal activity concentration (AC50) in [1] is 13.4 µM (active); in assay [2], 9.23 µM (active); in assay [3] it was 11.3 µM (active); with CD40, CD40 (gene 958) [4], 14 µM (active); in assay [5], 13.3 µM (active); in assay [6], 26.6 µM (active). In addition, the AC50 in assay [7] is 17.7 µM (active); in assay [8] it was 14.4 µM (active); in assay [9], 26.7 µM (active); in [10], 16.9 µM (active); in [11] it was 13.4 µM (active); in assay [12], 20 µM (active). Also, the AC50 in assay [13] was 19.4 µM (active); with CD38, CD38 (gene 952), 14.5 µM (active); with CD40, CD40 (gene 958) [14], 20 µM (active); in the assay with CD69, CD69 (gene 969) it was 24.8 µM (active); in assay [15], 23.6 µM (active); in assay [16], 11.9 µM (active). Besides, the AC50 in assay [17] was 28.7 µM (active).
